# A selection: hits, their analogues and other compounds. The true share with any hit is near 1.6%.
# gsp antagonist = antagonizes gsp, the McCune-Albright syndrome mutation; gsp-mutant cells, cAMP HTRF, 30 min; Potency, µM (top dose mostly 76.9 µM), without a hit: at the top dose activity change, negative = inhibition, most hits filed as inhibitors; 340,000 tested, 0.4% active; calls by dose curve; cell line not stated here;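 also: intracellular cAMP measured with PDE inhibitor Ro 20-1724 present during compound exposure; potency is read from the fitted curve at half-maximal effect; % is scaled to controls: 0 for no effect and ±100 for the full control effect; nearly all actives have a fitted effect of over 65% in size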
#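 HTRF cAMP read-out (cAMP-d2 plus anti-cAMP antibody-K in lysis buffer, 30 min RT). Before lysis, cells are exposed to compounds with […] for 30 min at 37C in DPBS containing Ca/Mg, BSA and Tween 20.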
# hERG WT inh = blocks the wildtype human KCNH2 potassium channel; Q12809; 340,000 tested, 0.37% active; activity change, % at 1.84 µM; AID 720551; U2OS, BacMam KCNH2, thallium flux FluxOr; active compounds read low;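 active = maximum activity change below -70%; inconclusive = maximum activity change between -70% and -50%; inactive = maximum activity change above -50%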; also: % is scaled to controls: 0 for no effect and ±100 for the full control effect
#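 U2OS cells were transduced with wild-type KCNH2 virus (2.03 x 10^8 / mL) for 4 h at room temperature, then cultured overnight at 37 C. Thallium flux was read with FluxOr dye. Rate constants were normalized to DMSO controls.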
# KCNH2 3.1 inh = blocks the human KCNH2 3.1 channel isoform; activity change, % (tested at about 1.8 µM); 340,000 tested, 0.95% active; U2OS KCNH2 3.1, thallium flux FluxOr; active compounds read low;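 active = maximum activity change below -70%; inconclusive = maximum activity change from -70% to -50%; inactive = maximum activity change above -50%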;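 also: thallium influx rate constant from kinetic fluorescence after stimulation buffer; % is scaled to controls: 0 for no effect and ±100 for the full control effect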
#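 Channel expression came from 3.1 mutant virus (1.77 x 10^8 /mL) applied to suspended U2OS cells for 4 h. Flux was tracked with FluxOr dye plus Red40 quencher, and kinetic rate constants normalized to controls.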
# Akt phos inh = inhibitors of Akt phosphorylation | Neuro2A IGF-stimulated pAkt S473 HTRF, 20 min; active compounds read low | 360,000 tested, 0.32% active | activity change, % for hits at 50 µM; in the data active = activity change below about -80%; inconclusive = mostly about -51% to -80%; also: % is scaled to controls: 0 for no effect and ±100 for the full control effect
#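 Neuro2A cells (4,500/well, DMEM with 0.5% FBS) were treated with compound at a single 50 µM final concentration, stimulated with 6 nM IGF for 20 min at 37 °C, and lysed. Phospho-Akt Ser473 was read by HTRF as 665/615 ratio ×10^4.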
# GRP78 ERSR act = induces the endoplasmic reticulum stress response in human glioma cells; U87-MG GRP78 promoter luciferase reporter, 16 h; AID 602332; 420,000 tested, 0.02% active; Potency, µM, without a hit: at the highest dose activation, actives largely listed as activators; active = well fitted activation curve with a large enough effect; inconclusive = small, poorly fitted or top-dose-only effect; inactive = no such curve, though single readings can be large or run the other way; also: potency is read from the fitted curve at half-maximal effect; series mostly up to about 76 µM; % of control where 0% means no effect; nearly all actives have a fitted effect of over 35% in size
#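 Stably transfected U87-MG glioma cells carrying a GRP78-based luciferase sensor; 16 h compound incubation. Luminescence end-point read 10 min after Bright-Glo addition at room temperature.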
# gsp agonist = agonists of gsp mutant (McCune-Albright syndrome); Potency, µM (doses to about 76.9 µM), without a hit: at the highest dose activation (cAMP increase), usual class: activators; gsp mutant cells, cAMP HTRF, 30 min; 340,000 tested, 0.13% active; active = well fitted activation curve with a large enough effect; inconclusive = small, poorly fitted or top-dose-only effect, or another doubt; inactive = no such curve, though single readings can be large or run the other way; cell line not stated here;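 also: phosphodiesterase inhibitor Ro 20-1724 added with compounds to block cAMP breakdown; potency is read from the fitted curve at half-maximal effect; nearly all actives have a fitted effect of over 60% in size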
#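 Cells stably selected in G418 were plated at 2000/well, grown 16-24 hr, then given compounds in DMSO with the PDE inhibitor […] (300 uM solution added) for 30 min at 37C; cAMP was read by HTRF.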
# An asterisk follows results filed as active; i = inactive; ? = inconclusive; . = not tested or not shown; [ ] = dose if it differs, or a comment.
SMILES,gsp antagonist,hERG WT inh,KCNH2 3.1 inh,Akt phos inh,GRP78 ERSR act,gsp agonist
Cc1ccc2c(c1)nnn2C1CCN(S(=O)(=O)c2cccc(S(=O)(=O)N(C)C)c2)CC1,25.1µM*,1.2,-14.3,i,2.4%,18.3%
Cc1cccc(-n2c(Cc3ccccc3)nnc2SCC(=O)N2CCOCC2)c1,-2.4%,-2.8,12.0,i,-2.5%,-29.9%
CN(C)c1ccc(N=Nc2ccccc2C(=O)OCC(=O)N2CCCC2)cc1,-35.4%,-26.5,-82.6*,i,1.3%,-44.1%
O=C(C[n+]1ccncc1)c1ccc2ccccc2c1,.,.,.,.,-1.5%,.
O=C(CSc1nnc(COc2ccccc2)o1)c1ccccc1,-11.5%,5.0,-98.9*,i,-0.2%,?
CCC1CN(CCNC(=O)c2ccc(C#CC(C)(C)O)cc2)Cc2cc(OC)ccc2O1 (stereo not given),.,.,.,.,1.6%,.
Cn1c(N2CCN(C(c3ccccc3)c3ccccc3)CC2)nc2ccccc21,?,-48.3,-85.8*,i,-6.4%,9.3%[15.4 µM]
COc1ccc(-c2ccc(C(=O)N3CCc4c(cnc(C)c4CNS(=O)(=O)N(C)C)C3)o2)cc1,.,.,.,.,3.4%,.
CC(Nc1cccc(C(=O)NC2CC2)c1)c1nnc(-c2ccccc2)o1 (stereo not given),-6.2%,1.1,7.3,i,-0.4%,?
Cc1ccc(/C(O)=C2\C(=O)C(=O)N(CC(C)O)C2c2cccc(F)c2)cc1 (stereo not given),20.8%,-4.8,-3.7,-112.7%*,-0.4%,?
Cc1c(S(=O)(=O)NCCc2ccccc2)c(=O)n(C)c(=O)n1C,4.1%,-99.5*,-4.6,i,-3.0%,5.6%[15.4 µM]
O=C(NCCCn1ccnc1)C(Cc1ccc([N+](=O)[O-])cc1)N1C(=O)c2ccccc2C1=O (stereo not given),-2.3%,-119.1*,-87.7*,i,0.7%,5.0%
Cc1ccc(NC(=O)CN2C(=O)NC(Cc3c[nH]c4ccccc34)C2=O)cc1 (stereo not given),1.1%,-25.7,-100.6*,i,-1.9%,5.8%
COc1ccc(C(=O)N2CCCC(c3nc(SCc4ccccn4)ncc3C)C2)cc1F (stereo not given),.,.,.,.,-0.4%,.
CC(Oc1ccc(F)cc1)C(=O)Nc1cccc(-c2nn[nH]n2)c1 (stereo not given),-5.4%,-85.7*,28.9,i,-2.6%,1.1%
CC(C)OP(=O)(OC(C)C)C(NC(=O)c1ccc(Br)cc1)c1ccccc1 (stereo not given),-3.0%,8.4,10.6,i,-6.4%,-23.2%
c1ccc(-c2csc3ncnc(Sc4nnnn4-c4ccccc4)c23)cc1,.,.,.,.,-10.7%,.
Cc1cccc(-c2noc(CCC(=O)Nc3ccccc3)n2)c1,?,5.4,-7.4,i,1.4%,-28.1%
Oc1ccccc1CN1CCC(C(O)(c2ccccc2)c2ccccc2)CC1,27.0%,2.8,-86.0*,i,-5.3%,-22.8%
COc1ccc(CCNC(=O)CSc2nc(O)cc(=O)[nH]2)cc1OC,9.2%,-1.4,-79.9*,i,-1.4%,-44.6%
Cc1ccc(-c2nn3c(C)nnc3s2)cc1N,17.8%,-289.5*,11.6,.,5.6%,7.8%
COc1ccc(/C=N/Nc2nc(-c3cccc(S(=O)(=O)N4CCCC4)c3)cs2)cc1OC,11.8%,-24.8,-0.2,i,-0.6%,-50.3%
Cc1nc2ccccc2nc1SCC(=O)N1CCC(C)CC1,11.9%,-4.2,-11.3,i,-5.8%,10µM*
CN(C)c1ccc(/C=C/c2ccnc3c(-c4ccccc4)cccc23)cc1,.,.,.,.,-0.6%,.
COc1ccc(-c2[nH]ncc2CN2CCC(C(=O)c3ccc(F)cc3)CC2)cc1,14.8%,-34.4,-93.5*,i,-2.6%,2.5%
SMILES,gsp antagonist,hERG WT inh,KCNH2 3.1 inh,Akt phos inh,GRP78 ERSR act,gsp agonist
Cc1nc2sccn2c1CN1CCOc2ccc(CN3CCN(c4ccc(F)cc4)CC3)cc2C1,.,.,.,.,-2.8%,.
Cc1c(C(=O)N(C)C)sc(NC(=O)c2cc([N+](=O)[O-])cc([N+](=O)[O-])c2)c1C#N,39.8µM*,-9.1,9.7,i,-0.1%,8.2%
c1ccc2c(-c3c[nH]c4ccccc34)c3ccccc3nc2c1,1.6%,2.1,-4.5,i,2.8%,0.0%
COCc1c(C(=O)NC2CCCCCC2)cnn1-c1nccc(-c2cc(C)sc2C)n1,.,.,.,.,-2.9%,.
COC(=O)c1ccc(C2c3[nH]c4ccccc4c3C[C@H]3C(=O)N(C4CCN(Cc5ccccc5)CC4)CC(=O)N23)cc1 (stereo not given in full),-1.8%,-42.0,-79.9*,i,-2.8%,?
CN(C)c1cccc(C(=O)N(C)C2CCCN(Cc3ccccc3F)C2)c1 (stereo not given),3.3%,-70.9*,7.2,i,-3.5%,-35.7%
C/C=C/c1ccc(OCC(O)CNCC(c2ccc(OC)cc2)N(C)C)c(OC)c1 (stereo not given),7.4%,-6.9,-73.4*,i,-7.0%,-2.6%
O=[N+]([O-])c1ccc(/C=C/c2ccnc3ccccc23)c([N+](=O)[O-])c1,.,.,.,.,0.0%,.
Cc1cnc(-n2ncc(C(=O)N(C)C3CCOC3)c2-c2cccs2)nc1-c1ccc(F)cc1 (stereo not given),.,.,.,.,-0.2%,.
Cc1cc(C)nc(SCc2nnc(SCc3ccc([N+](=O)[O-])cc3)n2Cc2ccco2)n1,-23.4%,2.0,-23.3,i,-5.6%,?
CCCC/C=C/[C@H](c1ccccc1)[C@H](CO)Cc1ccc2ccccc2c1,.,.,.,.,-2.3%,.
Cc1ccccc1NCC(=O)N/N=C/c1ccc([N+](=O)[O-])cc1,3.4%,-12.4,-111.8*,i,-0.2%,1.2%
O=C(N[C@@H]1c2ccccc2C2(CCN(C(=O)c3cc4ccccc4oc3=O)CC2)[C@H]1O)c1cccnc1,.,.,.,.,-5.7%,.
CC1(C)Cc2ccccc2-c2nnc(SCC(=O)N3CCN(c4ccccc4)CC3)n21,35.5µM*,16.7,-23.7,.,-2.6%,18.5%
CC(C)c1c(C(=O)NCc2cccnc2)cnn1-c1nccc(-c2cccs2)n1,.,.,.,.,-0.9%,.
CN(C)c1ccc(/C=C/C(=O)c2cccc(Br)c2)cc1,-7.8%,-149.4*,-115.4*,i,2.5%,-0.9%
CN(C)c1ccc(/C=C/c2ccnc3ccccc23)cc1Cl,.,.,.,.,-4.1%,.
COc1ccc(S(=O)(=O)N2CC(C(=O)O)Oc3ccc(CC(=O)O)cc32)cc1 (stereo not given),14.9%,-32.9,2.5,-123.4%*,-3.5%,9.7%
CC(C)Cc1nc2cc(NS(=O)(=O)N(C)C)cc(C(=O)N3CCOc4ccccc4C3)c2n1C,.,.,.,.,-0.8%,.
COc1ccc(NC(=O)C(=O)NCCN2CCN(C(=O)c3ccc(C(C)(C)C)cc3)CC2)cc1,2.5%,4.3,-12.0,i,-0.6%,24.3%
COc1cc(CN2CCOc3ccc(CN4CCC(O)(c5cccnc5)CC4)cc3C2)ccc1F,.,.,.,.,-3.2%,.

# Compound activity from PubChem BioAssay.
